Our source for the Potency and activity (max response) values is PubChem BioAssay (NCATS).

Where “and” joins values, the source holds several entries; their conditions need not be identical. Equal values may be shown once. Inconclusive results are not listed. Some structures have more than one record in an assay (separate samples or runs), and their calls can disagree. Calls of active or inactive are those of the source. Calls come from the whole dose curve; as a rule, active = well fitted curve in the direction sought with a large enough effect; inconclusive = small, poorly fitted or top-dose-only effect, or another doubt; inactive = no such curve, though single readings can be large; an effect the other way counts as inactive or inconclusive.

Assay [1] concerns the target Cytochrome P450 3A7 (Homo sapiens) (UniProt P24462). Description: Cytochrome P450 family 3 subfamily A member 7 (CYP3A7) small molecule antagonists: luciferase biochemical qHTS assay (AID 1963596). Note: nearly all actives have a fitted effect of over 40% in size. Note: potency is the fitted concentration of half-maximal effect. In outline:
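Luminescence from luciferin released by CYP3A7 from a proluciferin substrate, read 20 min after detection reagent. Compound and enzyme-substrate mix sat 10 min before NADPH regeneration solution; reaction ran 1 h at room temperature.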
Background: Quantitative high-throughput screening tests each substance at several concentrations.

A short description of assay [2]: Viability qHTS for spleen associated tyrosine kinase inhibitor (SYKi) naive MV4-11 cells (AID 1963823). Note: nearly all actives have a fitted effect of over 40% in size. Note: potency is the fitted concentration of half-maximal effect. The gist of the method: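 Seeding of 500 SYKi-naive MV4-11 cells per well onto pre-dispensed compounds preceded a 72 hr incubation at 37 C. Luminescent CellTiter-Glo signal, read after 10 min at room temperature, reflected viable cells.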
The nature of assay [3]: Quantitative highthroughput screen to assess conditional lethalithy of NOMO1 cells grown in RPMI1640 with untreated serum (RPMI+s) (AID 1963876).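 For Viability: 100% = DMSO wells and 0% = empty wells without cells.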 Note: nearly all actives have a fitted effect of over 35% in size. Note: potency is the fitted concentration of half-maximal effect. The gist of the method:
(§1)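 Each medium arm—HPLM with 10% dialyzed FBS, or RPMI1640 with 5 mM glucose and 10% untreated or dialyzed FBS—was screened against an 11-point, 3-fold compound titration for 48 h at 37 °C, with CellTiter-Glo luminescence as endpoint.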

Assay [4] is described as follows: Quantitative highthroughput screen to assess conditional lethalithy of NOMO1 cells grown in RPMI1640 with dialyzed fetal bovine serum (RPMI+ds) (AID 1963877).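 For Viability: series mostly up to about 46 µM; 100% = DMSO control wells and 0% = empty wells.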 Note: nearly all actives have a fitted effect of over 30% in size. Note: potency is the fitted concentration of half-maximal effect. In outline:
as §1

Assay [5] is described as follows: Quantitative highthroughput screen to assess conditional lethalithy of P12 Ichikawa cells grown in Human Plasma-Like Medium with dialyzed fetal bovine serum (HPLM+ds) (AID 1963879). For Viability: series mostly up to about 46 µM. Note: nearly all actives have a fitted effect of over 35% in size. Note: potency is the fitted concentration of half-maximal effect. The following applies: Potency: viability. In outline: as §1
Assay [6] in a line: Quantitative highthroughput screen to assess conditional lethalithy of P12 Ichikawa cells grown in RPMI1640 with dialyzed fetal bovine serum (RPMI+ds) (AID 1963880).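 For Viability: 100% = DMSO wells and 0% = empty wells on each plate.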 Note: nearly all actives have a fitted effect of over 35% in size. Note: potency is the fitted concentration of half-maximal effect. The following applies: Potency: P12-Ichikawa viability. In outline: as §1
Assay [7] in a line: Quantitative highthroughput screen to assess conditional lethalithy of P12 Ichikawa cells grown in RPMI1640 with untreated serum (RPMI+s) (AID 1963881).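 For Viability: series mostly up to about 46 µM; 100% = DMSO wells and 0% = empty wells without cells.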 Note: nearly all actives have a fitted effect of over 35% in size. Note: potency is the fitted concentration of half-maximal effect. The settings on record: Potency: viability. In outline: as §1
A short description of assay [8]: Cellular viability qHTS for adrenocortical cancer (ACC) cell line SW-13 (AID 1963989).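 For activity (max response): cells grown in serum-free medium with ITS supplement; % is set by controls: 0 for no effect and ±100 for the full control effect.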 Note: nearly all actives have a fitted effect of over 65% in size. Note: potency is the fitted concentration of half-maximal effect. The following applies: SW-13 ACC cells viability, CellTiter-Glo, 48 h; activity (max response): stronger effect = lower value. The gist of the method: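 48 h treatment, SW-13 in ITS/DMEM serum-free; doses up to 46 uM; readout CellTiter-Glo luminescence; curve fit four-parameter logistic.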

Assay [9] in a line: Quantitative highthroughput screen to assess conditional lethalithy of SEM cells grown in Human Plasma-Like Medium with dialyzed fetal bovine serum (HPLM+ds) (AID 1963882). For Viability: series mostly up to about 46 µM. Note: nearly all actives have a fitted effect of over 35% in size. Note: potency is the fitted concentration of half-maximal effect. In outline:
as §1

Assay [10] in a line: Quantitative highthroughput screen to assess conditional lethalithy of SEM cells grown in RPMI1640 with dialyzed fetal bovine serum (RPMI+ds) (AID 1963884).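 For Viability: series mostly up to about 46 µM; 100% = DMSO control wells and 0% = empty wells without cells.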 Note: nearly all actives have a fitted effect of over 35% in size. Note: potency is the fitted concentration of half-maximal effect. In outline: as §1
Assay [11] is described as follows: Cellular viability qHTS for adrenocortical cancer (ACC) cell line NCI-H295R (AID 1963990). Note: nearly all actives have a fitted effect of over 60% in size. Note: potency is the fitted concentration of half-maximal effect. In outline:
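Compound titrations (up to 46 uM final) are applied to NCI-H295R cultures for 48 h at 37C. Viable cell number is estimated by CellTiter-Glo signal, normalised to DMSO and doxorubicin controls.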

Assay [12] in a line: Quantitative highthroughput screen to assess conditional lethalithy of SEM cells grown in RPMI1640 with unreated serum (RPMI+s) (AID 1963883).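 For Viability: 100% = DMSO wells and 0% = empty wells without cells.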 Note: nearly all actives have a fitted effect of over 35% in size. Note: potency is the fitted concentration of half-maximal effect. In outline: as §1
Assay [13] in a line: Quantitative highthroughput screen to assess conditional lethalithy of NOMO1 cells grown in Human Plasma-Like Medium with dialyzed fetal bovine serum (HPLM+ds) (AID 1963878).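 For Viability: 100% = DMSO wells and 0% = empty wells on each plate.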 Note: nearly all actives have a fitted effect of over 35% in size. Note: potency is the fitted concentration of half-maximal effect. The gist of the method:
as §1

Assay [14] in a line: Viability qHTS for spleen associated tyrosine kinase inhibitor (SYKi) drug resistant MV4-11 cells (AID 1963824). Note: nearly all actives have a fitted effect of over 35% in size. In outline:
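SYK inhibitor-resistant MV4-11 AML cells, 500 per well, added to predispensed compounds and incubated 72 hr at 37 C, 5% CO2. Viability measured by CellTiter-Glo luminescence after 10 min at room temperature.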

Cytochrome P450 3A7 (Homo sapiens), sequence (P24462 whole entry, looked up): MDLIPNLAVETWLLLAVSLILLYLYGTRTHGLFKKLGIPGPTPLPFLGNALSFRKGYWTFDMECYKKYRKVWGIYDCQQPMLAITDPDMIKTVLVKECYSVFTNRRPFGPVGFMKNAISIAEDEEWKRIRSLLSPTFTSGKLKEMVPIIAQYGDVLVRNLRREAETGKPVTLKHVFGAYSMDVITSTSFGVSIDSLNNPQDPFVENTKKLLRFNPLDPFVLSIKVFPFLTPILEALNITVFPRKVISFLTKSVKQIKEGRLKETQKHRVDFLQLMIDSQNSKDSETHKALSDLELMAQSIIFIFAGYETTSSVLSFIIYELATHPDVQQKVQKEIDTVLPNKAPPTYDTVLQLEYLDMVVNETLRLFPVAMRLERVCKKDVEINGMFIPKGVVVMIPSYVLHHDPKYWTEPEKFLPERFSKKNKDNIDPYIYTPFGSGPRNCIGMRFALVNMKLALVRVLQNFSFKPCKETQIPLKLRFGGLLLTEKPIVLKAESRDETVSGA

As for `CCCCOc1c(C(=O)c2c(F)cc(C)cc2F)cnc2n[nH]cc12`, the Potency entry in [1], in assay [3], in assay [4], in [5], in assay [6] and in assay [7] was “inactive” throughout. Further, in [2], the Potency is 651 nM (active) and 1.32 µM (active). In [8], the activity (max response) is -11.6% (inactive).

Consider `O=c1[nH]cnc2c1ncn2[C@H]1CC[C@@H](CO)O1`, for which the Potency entry in [1], in assay [2], in assay [10] and in assay [11] was “inactive” in each case. Besides, the Potency in assay [6] is 16.6 µM (active); in assay [9], 18.7 µM (active). Besides, the activity (max response) in assay [8] was 1.58% (inactive).

For `Nc1cc(C(Cl)=C(Cl)Cl)c(S(N)(=O)=O)cc1S(N)(=O)=O`, the Potency entry in [1], in assay [2] and in [11] was “inactive” in each case. The Potency in [3] is 7.43 µM (active); in [4] it was 7.43 µM (active); in assay [5] it was 1.18 µM (active); in assay [6], 5.26 µM (active); in [7], 7.43 µM (active); in assay [9], 7.43 µM (active). Also, the Potency in assay [12] was 2.96 µM (active); in assay [10], 4.18 µM (active). In assay [8], the activity (max response) was -17% (inactive) and 6.7% (inactive).

`C[C@@H](CN1CC(=O)NC(=O)C1)N1CC(=O)NC(=O)C1`: the Potency entry in assay [1], in assay [2] and in assay [11] was “inactive” in each case. The Potency was 0.469 µM (active) in assay [3]; 0.332 µM (active) in assay [4]; 0.148 µM (active) in assay [13]; 0.372 µM (active) in assay [5]; 0.59 µM (active) in [6]; 0.833 µM (active) in assay [7]. For the same molecule, the results for the Potency in assay [9], in [12] and in assay [10] were 0.0935 µM (active), 0.0662 µM (active) and 0.0743 µM (active), respectively. The activity (max response) in [8] was 3.22% (inactive) and 6.64% (inactive).

As to `Cc1[nH]c(=O)c(C#N)cc1-c1ccncc1`, the Potency entry in assay [1], in assay [2], in [13], in assay [9], in [12] and in [11] was “inactive” throughout. Further, the activity (max response) in assay [8] was 14.7% (inactive) and 1.4% (inactive) and -7.07% (inactive).

Turning to `COc1ccccc1OCC(O)CN1CCN(CC(=O)Nc2c(C)cccc2C)CC1` (stereo not drawn), the Potency entry in [1], in assay [2], in assay [3], in [4], in [13] and in assay [5] was “inactive” each time. Further, the Potency entry in assay [6], in assay [7] and in assay [11] was “inactive” in each case. Moreover, the activity (max response) in assay [8] is 1.47% (inactive) and 6.99% (inactive).

For the molecule `CN(c1nccc(=O)[nH]1)C1CCN(c2nc3ccccc3n2Cc2ccc(F)cc2)CC1`, the Potency entry in assay [1], in assay [2], in assay [3], in [4], in [6] and in assay [7] was “inactive” each time. Further, the Potency entry in [12], in assay [10] and in assay [11] was “inactive” each time. The activity (max response) in assay [8] is 5.56% (inactive).

On to `CN1C(C(=O)Nc2ccccn2)=C(O)c2sccc2S1(=O)=O`, for which the Potency entry in [1], in assay [5], in assay [6], in [7], in assay [9] and in [12] was “inactive” each time. In addition, the Potency result in assay [10] and in assay [11] was “inactive” throughout. Also, the Potency in assay [2] is 750 nM (active) and inactive. Besides, the activity (max response) in assay [8] was 0.0862% (inactive) and -19.6% (inactive).

With `CCCCOc1ccc(C(=O)Nc2ccc(F)cc2F)cc1`, the Potency entry in [1], in [2], in assay [3], in [4], in assay [5] and in assay [6] was “inactive” in each case. Further, the Potency entry in assay [7], in [9] and in [10] was “inactive” throughout. Besides, the activity (max response) in assay [8] is -9.55% (inactive).

With `CN(C)CCN(Cc1ccccc1)c1ccccn1`, the Potency in assay [1] was 6.92 µM (active). Moreover, in assay [2], the Potency result was “inactive”. Further, the activity (max response) in assay [8] was -3.06% (inactive).

In the case of `COc1cc(C)nc(-n2nc(C)cc2OC)n1`, the Potency result in [1] and in [2] was “inactive” throughout. Further, in [8], the activity (max response) was 11% (inactive).

With `Nc1cccc2c1CN(C1CCC(=O)NC1=O)C2=O` (stereo not drawn), the Potency entry in assay [1], in assay [3], in assay [4], in assay [13], in assay [5] and in [7] was “inactive” each time. Besides, the Potency result in [9] and in assay [10] was “inactive” each time. In addition, in [2], the Potency was 4.22 µM (active). In [8], the activity (max response) was -7.43% (inactive).

As to `CCCn1c(=O)c2[nH]c(-c3cnn(Cc4cccc(C(F)(F)F)c4)c3)nc2n(CC)c1=O`, the Potency result in assay [1], in assay [2], in [5], in assay [9], in assay [12] and in assay [10] was “inactive” throughout. Moreover, the Potency entry in [11] was “inactive”. The Potency in assay [3] was 6.62 µM (active); in assay [6], 4.18 µM (active).

As to `CCN1CCN(c2cc3c(cc2F)c(=O)c(C(=O)O)cn3C2CC2)CC1`, the Potency result in [1] and in assay [2] was “inactive” in each case. Also, the activity (max response) in assay [8] was 2.41% (inactive).

As for `CN(Cc1cnc2nc(N)nc(N)c2n1)c1ccc(C(=O)N[C@@H](CCC(=O)O)C(=O)O)cc1`, the Potency result in assay [1] was “inactive”. The Potency in [2] is 10.6 nM (active) and 37.2 nM (active); in assay [5], 0.0662 µM (active); in [6], 0.105 µM (active); in assay [9], 0.132 µM (active); in assay [12], 1.05 µM (active); in assay [10], 0.0833 µM (active). For the same molecule, the Potency in [8] is 18.4 nM (active) and 251 nM (active); in assay [11], 13 nM (active) and 316 nM (active).

Take `CCN(C)C(=O)Oc1cccc([C@H](C)N(C)C)c1`: the Potency entry in assay [1], in [2], in assay [3], in [4], in assay [13] and in assay [5] was “inactive” in each case. Further, the Potency entry in assay [6], in assay [7], in [9], in assay [10] and in assay [11] was “inactive” throughout. In addition, the activity (max response) in assay [8] is 11.5% (inactive).

`C[N+](C)(C)CCCCCC[N+](C)(C)C`: the Potency entry in assay [1], in [2], in [14] and in assay [11] was “inactive” in each case.

Regarding `CCOCC(O)COc1ccc(NC(=O)CC[S+](C)C)cc1` (stereo not drawn), the Potency entry in assay [1], in assay [2], in assay [3], in assay [4], in [13] and in assay [5] was “inactive” each time. Further, the Potency entry in [6], in [7], in [9], in assay [12], in assay [10] and in assay [11] was “inactive” throughout. In assay [8], the activity (max response) is 1.78% (inactive) and -20% (inactive).
